Laboratory results taken from PubChem BioAssay AID1159580 (chemical genetic matrix, 2015).
Values joined by “and” are separate entries in the source; they are usually repeats but may differ in a detail not shown here. Equal entries are not always repeated. The campaign covered roughly 5,500 compounds. About 2,000 (36%) were called active. Another 18% or so got no clear call; they are omitted. Rule as the data show it: active = normalized growth mostly below about 0.91 (no sharp cut-off); inconclusive = no clear call, values can overlap the other calls; inactive = mostly above about 0.92. This is one part of the list.

Assay: chemical genetic growth profiling, strain panel (AID 1159580);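 also: tested at 20 µM; growth read once vehicle control cultures reached saturation at 30 °C; 1 = growth at the plate median or of vehicle wells; lower values mean less growth of the strain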
Details: S. cerevisiae deletion strains, growth OD

Measured: normalized growth

CCOC(=O)C1=C[C@]2(CC)CCCN3CCc4c(n1c1ccccc41)[C@@H]32
inactive: locus YAL021C, strain ccr4, hits give low values 1.03 | locus YAL026C, strain drs2, hits give low values 1.02 | locus YAL030W, strain snc1, hits give low values 1.03 | locus YBL061C, strain skt5, hits give low values 1.02 | locus YBR009C, strain hhf1, hits give low values 1.02 | locus YBR021W, strain FUR4, hits give low values 1.02 | locus YBR023C, strain chs3, hits give low values 1.03 | locus YBR171W, strain sec66, hits give low values 1.02 | locus YBR229C, strain ROT2, hits give low values 0.957 | locus YBR231C, strain swc5, hits give low values 1.02 | locus YBR279W, strain paf1, hits give low values 1.01 | locus YCL011C, strain gbp2, hits give low values 1.03 | locus YCL016C, strain dcc1, hits give low values 1.02 | locus YCL029C, strain bik1, hits give low values 0.974 | locus YCL061C, strain MRC1, hits give low values 1.02 | locus YCL069W, strain vba3, hits give low values 1.02 | locus YCR088W, strain abp1, hits give low values 1.02 | locus YDL005C, strain med2, hits give low values 1.02 | locus YDL035C, strain GPR1, hits give low values 0.977 | locus YDL040C, strain nat1, hits give low values 1.03 | locus YDL074C, strain BRE1, hits give low values 0.928 | locus YDL101C, strain DUN1, hits give low values 0.957 | locus YDL134C, strain PPH21, hits give low values 0.998 | locus YDL185W, strain tfp1, hits give low values 0.985 | locus YDL192W, strain arf1, hits give low values 0.975 | locus YDR001C, strain nth1, hits give low values 1.03 | locus YDR069C, strain doa4, hits give low values 1.05 | locus YDR101C, strain arx1, hits give low values 0.969 | locus YDR137W, strain rgp1, hits give low values 0.967 | locus YDR150W, strain NUM1, hits give low values 0.984 | locus YDR159W, strain sac3, hits give low values 1.02 | locus YDR162C, strain NBP2, hits give low values 0.937 | locus YDR195W, strain ref2 1.07 | locus YDR297W, strain sur2, hits give low values 1.02 | locus YDR318W, strain mcm21, hits give low values 0.969 | locus YDR334W, strain swr1, hits give low values 1.03 | locus YDR335W, strain msn5, hits give low values 1.01 | locus YDR388W, hits give low values 0.97 | locus YDR392W, strain spt3, hits give low values 0.979 | locus YDR502C, strain sam2, hits give low values 0.947 | locus YEL003W, strain gim4, hits give low values 1.02 | locus YEL037C, strain rad23, hits give low values 1.01 | locus YEL061C, strain CIN8 (second series), hits give low values 1.04 | locus YEL061C, strain CIN8, hits give low values 0.979 | locus YER015W, strain faa2, hits give low values 1.03 | locus YER016W, strain bim1, hits give low values 1.01 | locus YER110C, hits give low values 0.975 | locus YER111C, strain swi4, hits give low values 1.02 | locus YER155C, strain BEM2 (second series), hits give low values 0.992 | locus YER155C, strain BEM2, hits give low values 1.01 | locus YER167W, strain BCK2, hits give low values 1 | locus YFR010W, strain ubp6, hits give low values 1.03 | locus YGL078C, strain dbp3, hits give low values 0.979 | locus YGL086W, strain mad1, hits give low values 0.948 | locus YGL167C, strain pmr1, hits give low values 1.01 | locus YGL173C, strain kem1, hits give low values 1.04 | locus YGL227W, strain vid30, hits give low values 1.03 | locus YGL240W, strain doc1, hits give low values 1.03 | locus YGL248W, strain PDE1, hits give low values 0.954 | locus YGL253W, strain hxk2, hits give low values 1.03 | locus YGR135W, strain pre9, hits give low values 1 | locus YGR252W, strain gcn5, hits give low values 1.03 | locus YHR013C, strain ard1, hits give low values 1.01 | locus YHR027C, strain rpn1, hits give low values 1.03 | locus YHR030C, strain SLT2, hits give low values 0.994 and 1.01 | locus YHR079C, strain IRE1 (second series), hits give low values 0.985 | locus YHR079C, strain IRE1, hits give low values 1.03 | locus YHR094C, strain hxt1, hits give low values 0.977 | locus YHR129C, strain ARP1, hits give low values 0.987 | locus YHR142W, strain chs7, hits give low values 1.01 | locus YHR200W, strain rpn10, hits give low values 0.979 | locus YIL066C, strain RNR3, hits give low values 0.946 | locus YIL073C, strain SPO22, hits give low values 1.02 | locus YIL125W, strain kgd1, hits give low values 0.985 | locus YIR030C, strain dcg1, hits give low values 0.981 | locus YJL092W, strain hpr5, hits give low values 1.02 | locus YJL095W, strain BCK1 (second series), hits give low values 1.01 | locus YJL095W, strain BCK1, hits give low values 0.867 and 1.02 | locus YJL115W, strain asf1, hits give low values 1.05 | locus YJL129C, strain trk1, hits give low values 1.01 | locus YJL134W, strain LCB3, hits give low values 0.991 | locus YJL154C, strain vps35, hits give low values 1.01 | locus YJL164C, strain tpk1, hits give low values 1.01 | locus YJL166W, strain qcr8, hits give low values 1.02 | locus YJL168C, strain set2, hits give low values 0.979 | locus YJL187C, strain SWE1 (second series), hits give low values 0.927 | locus YJR043C, strain POL32, hits give low values 0.941 | locus YJR066W, strain TOR1, hits give low values 0.967
